Results as given in PubChem BioAssay (EPA / NIEHS).
Records with an inconclusive call do not appear. More than one record can exist for a structure, and the calls need not agree. Activity calls are given as the source filed them. How the source made its calls, unless noted: active means hit-call score of the fitted dose curve at least 0.9, where 1 is the maximum; inactive means score below 0.9.

Experiments:
[1] = CCTE_Shafer_MEA_dev_inter_network_spike_interval_mean: CCTE's Neural Network Formation Assay for Mean Inter-network Spike Interval, Shafer Lab (AID 2284047)
How it was run: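 Primary rat cortical neurons on PEI-coated 48-well MEAs (16 electrodes/well) were exposed from plating day 0 to DIV 12, with dosing renewed at DIV 5 and 9. Recordings at DIV 5, 7, 9, 12 were collapsed by trapezoidal AUC, loss-of-signal fit vs DMSO.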

[2] = CCTE_Shafer_MEA_dev_network_spike_number: CCTE's Neural Network Formation Assay for Number of Network Spikes, Shafer Lab (AID 2284048);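 further: synchronized bursts across electrodes counted on days 5 7 9 12 and integrated as AUC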;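 on AC50: fit as a loss of signal meaning fewer network spikes than DMSO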
How it was run: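 Primary rat cortical neurons on PEI/laminin 48-well MEA plates, dosed from plating day 0 for 12 days, renewed at DIV 5 and 9. Network spike counts recorded DIV 5, 7, 9, 12, collapsed as trapezoidal AUC; DMSO baseline.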

[3] = CCTE_Shafer_MEA_dev_network_spike_peak: CCTE's Neural Network Formation Assay for Mean Number of Electrodes in Network Spike, Shafer Lab (AID 2284049);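 on AC50: fitted for loss of signal meaning fewer electrodes in network spikes than DMSO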
How it was run: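 Network-spike peak electrode count from recordings on days 5, 7, 9 and 12 was combined as trapezoidal area under the curve. Rat cortical cultures were treated continuously from plating, with compound renewed at each feed (DIV 5, 9); fits versus DMSO.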

[4] = CCTE_Shafer_MEA_dev_spike_duration_mean: CCTE's Neural Network Formation Assay for Mean Spike Duration, Shafer Lab (AID 2284051);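 further: mean network spike duration pooled as area under curve over DIV 5 to 12 recordings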;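 on AC50: potency for a decrease in mean network spike duration versus DMSO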
How it was run: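 Rat cortical primary cultures, 48-well MEA (16 electrodes/well); compound from plating, renewed DIV 5, 9. Network spike duration (AxIS adaptive detector) recorded DIV 5/7/9/12, combined as trapezoidal AUC; loss direction vs DMSO.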

[5] = CCTE_Shafer_MEA_dev_network_spike_duration_std: CCTE's Neural Network Formation Assay for Standard Deviation of Network Spike Duration, Shafer Lab (AID 2284052);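 further: area under curve of spike duration SD across recording days 5 to 12; hits are decreases in network spike duration SD versus DMSO vehicle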
How it was run: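 Rat cortical cultures, 1.5 x 10^5 cells/well, exposed continuously from plating to DIV 12 with media/compound renewal at DIV 5, 9. Spontaneous activity recorded DIV 5/7/9/12, AxIS adaptive spike detector; AUC across days; negative direction vs DMSO.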

[6] = CCTE_Shafer_MEA_dev_per_network_spike_spike_number_mean: CCTE's Neural Network Formation Assay for Mean Number of Spikes in a Network Spike, Shafer Lab (AID 2284053);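 on AC50: fitted as decrease in spikes per network spike relative to DMSO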
How it was run: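 Rat cortical primary cultures on 48-well MEA; compound from day 0, re-dosed with full media change DIV 5, 9. Recorded DIV 5, 7, 9, 12; spikes in 0.05 s window at network-spike peak ÷ total network spikes; AUC; loss vs DMSO.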

[7] = CCTE_Shafer_MEA_dev_per_network_spike_spike_percent: CCTE's Neural Network Formation Assay for Percent of Spikes in a Network Spike, Shafer Lab (AID 2284054)
How it was run: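 Rat primary cortical neurons were grown on 48-well MEA plates (16 electrodes/well), exposed from plating day 0 through day 12, with treatment renewed on DIV 5 and 9. Percent of spikes within 0.05 s network-spike peaks was measured, summarised as AUC across days 5, 7, 9, 12.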

DIO2 (gene 1734) = test: CCTE_GLTED_hDIO2: CCTE's human Deiodinase 2 (DIO2) Inhibition Assay, Great Lakes Toxicology and Ecology Division (GLTED) Lab (AID 2284050; active means hit-call score of the fitted dose curve at least 0.9, where 1 is the maximum)
How it was run: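 Cell-free human DIO2 incubated 3 h with chemical; liberated iodide quantified by Sandell-Kolthoff absorbance. Triplicate plates; loss of signal fitted vs DMSO.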

[8] = CCTE_Shafer_MEA_dev_LDH: CCTE's Lactate Dehydrogenase Assay for Cytotoxicity in the Neural Network Formation Assay, Shafer Lab (AID 2284068; active means hit-call score of the fitted dose curve at least 0.9, where 1 is the maximum;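 further: exposure for twelve days from plating with re-dosing on DIV 5 and 9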)
How it was run: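 Rat cortical primary neurons, MEA culture; dosing day 0–12, full medium plus compound exchange DIV 5, 9. Read-out: LDH enzyme activity, spectrophotometric. DMSO = negative control/baseline; signal loss → cytotoxicity.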

[9] = UKN5_HCS_SBAD2_cell_viability: Viability Assessment in the University of Konstanz (UKN) Leist Lab Neurite Outgrowth Assay in human iPSC-derived immature Dorsal Root Ganglia Neurons (UKN5) (AID 2284056)
How it was run: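 iPSC-derived immature peripheral neurons (SBAD2) seeded on Matrigel with CHIR99021, SU5402 and DAPT, dosed 1 h later for 24 h. Viability from Hoechst H-33342 and calcein-AM live staining, high-content imaging; bidirectional fit versus DMSO.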

Measured: AC50

CC1(C)S[C@@H]2[C@H](NC(=O)COc3ccccc3)C(=O)N2[C@H]1C(=O)O
not listed: DIO2 (gene 1734) | [8] | [9]
inactive: all other assays above

CC/C=C\C/C=C\C/C=C\CCCCCCCC(=O)O
active: DIO2 (gene 1734) 21.2 µM

CCCCCCCCCCCCCOP(=O)(O)O
active: DIO2 (gene 1734) 80.5 µM

Cc1ccc(N/N=c2\c(=O)cc/c(=N/Nc3ccc(S(=O)(=O)O)cc3)c2=O)c(C)c1
inactive: DIO2 (gene 1734)

c1ccc2c(c1)ccc1cc3c(ccc4ccccc43)cc12
not listed: DIO2 (gene 1734) | [9]
inactive: all other assays above

Nc1ncn([C@@H]2O[C@H](CO)[C@@H](O)[C@H]2O)c(=O)n1
inactive: [1] | [2] | [3] | [4] | [5] | [6] | [7] | [9] | [8]
active: [2] 2.26 µM | [3] 4.18 µM | [4] 4.17 µM | [6] 2.56 µM | [7] 4.31 µM | [8] 5.16 µM

CC(C)C1=CC2=CC[C@@H]3[C@](C)(CCC[C@@]3(C)C(=O)O)[C@H]2CC1
active: DIO2 (gene 1734) 100 µM

CCCCC/C=C\C/C=C\CCCCCCCC(=O)OC
active: DIO2 (gene 1734) 46 µM

CC=C1CC2C=CC1C2 (stereo not drawn)
active: DIO2 (gene 1734) 100 µM

CCCCCCCC[N+](C)(CCCCCCCC)CCCCCCCC
active: DIO2 (gene 1734) 20.6 µM

CCN(CCC#N)c1ccc(N=Nc2c(Cl)cc([N+](=O)[O-])cc2Cl)cc1
inactive: DIO2 (gene 1734)
